According to PubChem BioAssay AID2315 (National Center for Advancing Translational Sciences (NCATS), 2010):
Screen size: about 290,000 compounds; about 27,000 (9.3%) were called active. Cut-off read from the data, not from the text of the source: active = inhibition mostly above about 28% (no sharp cut-off); inactive = mostly below about 43%. The sample as a whole holds a higher share of actives than the screen did.

assay: A qHTS for Small Molecule Inhibitors of Shiga Toxin; settings: Vero cells, Shiga toxin protein synthesis inhibition reporter; at 38.7 µM, hits give high values; note: 0% is about no effect

SMILES | inhibition
CS(=O)(=O)c1ccc2nc(NC(=O)CN3CCCCCC3)sc2c1 | 18.3% (inactive)
CCN(CC)c1ccc(C(=O)NNC(=O)CCc2nc3ccccc3c(=O)[nH]2)cc1 | 10.9% (inactive)
CC1CCCCN1C(=O)CCS(=O)(=O)Cc1ccccc1 (configuration not stated) | 24.6% (inactive)
Cc1c(Cl)cnc(NC(=O)COC(=O)c2ccc(S(=O)(=O)NCc3ccco3)cc2)c1Cl | -13.9% (inactive)
Cc1cc(=O)oc2cc(OCC(=O)N3CCN(c4ccc(F)cc4)CC3)c(Cl)cc12 | -2.97% (inactive)
COc1ccc(-c2c(NC(=O)c3ccco3)oc3ccc(Cl)cc3c2=O)cc1 | -2.04% (inactive)
CC(=O)c1ccc(NC(=O)CCc2nnc3ccc(NCc4ccco4)nn23)cc1 | 49.7% (active)
CCC(C(=O)NCc1cccnc1)n1nc(C)c2sc3ccccc3c2c1=O (configuration not stated) | -2.63% (inactive)
COc1ccc(CCNC(=O)CN2C(=O)COc3ccc(S(=O)(=O)N4CCCC4)cc32)cc1OC | 22.2% (inactive)
Cc1ccc(CN2CCC(n3nccc3NC(=O)CCCc3ccccc3)CC2)o1 | 21.2% (inactive)
COc1ccc(C(C(=O)NC2CCCCC2)N(C(=O)c2snc(C(N)=O)c2N)c2ccccc2OC)cc1 (configuration not stated) | -17.5% (inactive)
CC(C)CCNC(=O)c1ccc2c(Cl)c3c(nc2c1)CCC3 | 70.3% (active)
Cc1ccc(S(=O)(=O)N(CC(=O)NCc2ccco2)c2ccccc2C)cc1 | 9.67% (inactive)
CCc1nc(N2CCN(C(C)=O)CC2)c2c3c(sc2n1)CCCC3 | -5.44% (inactive)
COc1ccc(CCc2nc(-c3cccs3)no2)cc1 | 120% (active)
CCOc1ccc(OCC)c(NC(=O)CCS(=O)(=O)c2ccc(C)cc2)c1 | -3.57% (inactive)
Cc1ccc(C(=O)NC2CCN(C(=O)Nc3ccccc3Cl)CC2)cc1 | -5.62% (inactive)
COc1ccc(C2=NS(=O)(=O)N(C)C(C(=O)N3CCCCC3)=C2)cc1 | -2.94% (inactive)
COCCCn1c(CCC(=O)O)ccc1-c1ccc(F)cc1 | 13% (inactive)
Cc1[nH]n(-c2ccccc2)c(=O)c1/C=N/NC(=O)c1ccoc1C | 125% (active)
COc1cc(OC)cc(-c2nnc(N(C)C(=O)c3ccncc3)s2)c1 | -6.02% (inactive)
COc1ccccc1NC(=O)C1CCCN1S(=O)(=O)c1ccc(Cl)cc1 (configuration not stated) | 23.6% (inactive)
Cc1cc(C)c(C(=O)CSc2nc(C)cc(=O)[nH]2)c(C)c1 | -13.9% (inactive)
COC(=O)C1=C(O)/C(=C/c2ccc(OCC(=O)Nc3ccccc3)cc2)N=C1C | -18.9% (inactive)
Cc1c(C(=O)N2CCCc3ccccc32)sc2nc(-c3ccccc3)cn12 | 21.5% (inactive)

SMILES | inhibition
COc1cc(OC)c2c(C)cc(=O)oc2c1C(CCN1CCCCC1)c1ccc(N(C)C)cc1 (configuration not stated) | -4.37% (inactive)
CCc1ccc2c(c1)C1(NN=C(c3ccccc3)S1)C(=O)N2 (configuration not stated) | 105% (active)
O=C(Cc1c(F)cccc1Cl)Nc1ncc([N+](=O)[O-])s1 | 75.5% (active)
COCCCNC(=O)/C(C#N)=C/c1c(N2CCCCCC2)nc2ccccn2c1=O | -3.53% (inactive)
COc1ccc(/C=N/NC(=O)C2CC2)c(OC)c1OC | -1.72% (inactive)
CC(=O)c1cc2c(cc1NC(=O)Cn1nc(-c3ccc(F)cc3)ccc1=O)OCO2 | 20.6% (inactive)
Cc1ccsc1-c1cc(C(=O)O)c2c(ccc3ccccc32)n1 | 17.5% (inactive)
COc1ccc(-c2cc(C(=O)N(C)Cc3ccccc3)c3ccccc3n2)cc1 | -2.41% (inactive)
CN1C/C(=C/c2cccs2)C(=O)/C(=C\c2cccs2)C1 | 66.1% (inactive)
COC(=O)N/N=C/c1ccc(/C=N/NC(=O)OC)cc1 | -9.65% (inactive)
CCOc1c(OC)cccc1C(=O)NCC1(c2ccccc2)CCCC1 | -6.29% (inactive)
COC(=O)CC1=NN(c2ccccc2)C(=O)C1 | 17.6% (inactive)
C[C@@H]1O[C@@H](OC[C@H]2O[C@@H](Oc3cc(O)c4c(c3)O[C@H](c3ccc(O)c(O)c3)CC4=O)[C@H](O)[C@@H](O)[C@@H]2O)[C@H](O)[C@H](O)[C@H]1O | -8.25% (inactive)
CC(C)N1CCc2c(sc(NC(=O)Cc3ccccc3)c2C#N)C1 | 2.11% (inactive)
C=CCOc1ccccc1NC(=O)CN1C(=O)CNC1=O | -4.23% (inactive)
CSc1nc2ccc(NC(=O)c3c(F)cccc3F)cc2s1 | 90.3% (active)
Cc1nn(-c2ccccc2)c(Cl)c1/C=C/C(=O)c1ccc(O)cc1 | 37.6% (inactive)
O=C(CSc1ccc(-c2ccccc2)nn1)NCC1CCCO1 (configuration not stated) | 20.8% (inactive)
CCN(CC)c1ccc(/C=N/Nc2nc(C)cc(C)n2)c(O)c1 | 28.1% (active)
COc1cccc(NC(=O)CN(C)C(=O)c2ccccc2CCc2ccccc2)c1 | 16.1% (inactive)
O=C(CN1CCN(c2ccccn2)CC1)NCc1cccs1 | -22.2% (inactive)
Cc1cc(=O)[nH]c(Nc2cccc(Br)c2)n1 | -10.8% (inactive)
CC(=O)c1ccc(NC(=S)NC(=O)CC(C)C)cc1 | 26.8% (active)
O=C(O)c1ccc(OCC2CCCO2)cc1 (configuration not stated) | -1.54% (inactive)
CC(=O)Nc1ccc(N2C(=O)C3C4C=CC(CC4)C3C2=O)cc1 (configuration not stated) | 11.7% (inactive)

SMILES | inhibition
CCOc1ccc(-n2c(SCC(=O)OC)nc3sc4c(c3c2=O)CCN(C)C4)cc1 | 11.7% (inactive)
Cc1ccccc1C(=O)Nc1ccc(N2CCCCCC2)cc1 | 36.6% (inactive)
COc1ccc(CNC(=O)C(=O)NCC2OCCN2C(=O)c2ccc(OC)cc2)cc1 (configuration not stated) | -30.4% (inactive)
COc1ccc(OCC(=O)Nc2nnc(-c3ccco3)s2)cc1 | 2.24% (inactive)
O=c1[nH]c(/C=C\c2cccc(C(F)(F)F)c2)nc(O)c1[N+](=O)[O-] | -8.88% (inactive)
CC12CCC(C(=O)N(NC(=O)c3ccccc3O)C1=O)C2(C)C (configuration not stated) | 10.2% (inactive)
Cc1ccc(OCCCC(=O)N2CCOCC2)c(C)c1 | 88.9% (active)
CN1CCN(/N=C/c2ccc(C#N)cc2)CC1 | 81.4% (inactive)
Cc1cc(C)c2oc(C(=O)Nc3ccc(S(=O)(=O)Nc4nccc(C)n4)cc3)cc(=O)c2c1 | 2.27% (inactive)
COc1ccc(CNS(=O)(=O)c2ccc(NC(=O)N3CCCCC3)cc2)cc1 | 1.93% (inactive)
NC(=O)CCN1CCN(S(=O)(=O)/C=C/c2ccccc2)CC1 | 3.87% (inactive)
O=[N+]([O-])c1ccccc1/C=C/CN1CCCC(CO)C1 (configuration not stated) | -4.92% (inactive)
CC(C)C[C@H](NC(=O)N1CC(=O)Nc2ccccc21)C(=O)N[C@H](Cc1ccccc1)C(=O)O | -3.7% (inactive)
CC(C)C[C@H](NC(=O)C1CCC(CNC(=O)[C@@H]2CCCN2C(=O)OC(C)(C)C)CC1)C(=O)O (some centres not stated) | -6.01% (inactive)
O=C(Nc1ccc2c(c1)CCC2)c1ccc(Br)s1 | 112% (active)
COC(=O)C1=C(C)N(c2ccc(Br)cc2)C(=O)/C1=C\c1ccco1 | 14.6% (inactive)
O=C(Nc1ccc2oc(-c3ccccc3F)nc2c1)c1ccco1 | 85.3% (active)
CC(C)c1ccc(Nc2nnc(SCC(=O)c3nnc(-c4ccccc4)o3)s2)cc1 | 58.9% (active)
CNC(=S)N/N=C/c1cn(Cc2ccc(C)cc2)c2ccccc12 | 21.9% (inactive)
NS(=O)(=O)c1cccc(NC(=O)COC(=O)/C=C/c2ccco2)c1 | 26.6% (inactive)
C=CCn1c(SCc2ccc(C(=O)NCCO)cc2)nc2ccccc2c1=O | -5.58% (inactive)
Cc1cccc(COc2ccccc2/C=N/Nc2ccc([N+](=O)[O-])cc2)c1 | -8.03% (inactive)
O=C(COC(=O)c1ccc(N2CCCC2=O)cc1)c1ccc(OC(F)F)cc1 | -2.32% (inactive)
CN(C)/C(=N\OC(=O)c1ccccc1)c1nonc1N | -8.6% (inactive)
O=C(c1c(F)cccc1Cl)N1CCN(c2ccccn2)CC1 | -18.5% (inactive)

SMILES | inhibition
COc1ccc(OC)c(CNC(=O)c2cc(=O)[nH]c3ccc(S(=O)(=O)N4CCCC4)cc23)c1 | -3.87% (inactive)
COC(=O)c1cccc(N(CC(=O)NCC2CCCO2)C(=O)CCC(=O)Nc2cc(C)on2)c1 (configuration not stated) | -11.3% (inactive)
Cc1ccc(-n2c(-c3ccc(Cl)cc3)n[nH]c2=S)cc1 | 4% (inactive)
CCOC(=O)C1=C(C)NC(=S)NC1c1cccs1 (configuration not stated) | -11.1% (inactive)
COc1ccc2cc(C(=O)C3CCCN(C(=O)c4sc(C)nc4C)C3)ccc2c1 (configuration not stated) | 15.6% (inactive)
Cc1ccc(C23CC4CC(CC(C(=O)NCC(=O)O)(C4)C2)C3)cc1 | -7.52% (inactive)
COc1ccc(C(=O)NC(=S)NC2CCCCC2)cc1 | 91.2% (active)
COc1ccc(S(=O)(=O)n2cnc3ccccc32)c(C)c1 | -9.95% (inactive)
C/C(=N\NC(N)=S)c1ccncc1 | -3.77% (inactive)
CCNC(=O)N1CCCC(C(=O)c2ccc(-c3ccccc3)cc2)C1 (configuration not stated) | 36.1% (active)
COc1ccc(C2CC(c3cccs3)=NN2C(=O)COC(=O)c2cc3ccccc3cc2O)cc1OC (configuration not stated) | -13.7% (inactive)
Cc1noc(NS(=O)(=O)c2ccc(NC(=O)c3oc4ccc(F)cc4c3C)cc2)c1C | -2.45% (inactive)
O=C(Cc1ccc(Br)cc1)NCCN1CCOCC1 | -10.9% (inactive)
CN(C(=O)CN1C(=O)/C(=C/c2ccc(Cl)cc2)SC1=S)C1CCS(=O)(=O)C1 (configuration not stated) | -7.14% (inactive)
C/C(=C\C(=O)c1ccccc1)Nc1cccc(O)c1 | 141% (active)
C=Cc1ccc(C(=O)N2CCCC(CCC(=O)N3CCN(c4ccccn4)CC3)C2)cc1 (configuration not stated) | 4.52% (inactive)
COc1cc(/C=N/Nc2nn3cnnc3c3ccccc23)cc(OC)c1OC | 18.6% (inactive)
CC(NC(=O)c1ccco1)c1ccc2c(c1)OCO2 (configuration not stated) | -15.1% (inactive)
O=S(=O)(ON(c1ccccc1)S(=O)(=O)c1ccccc1)c1ccccc1 | -5.69% (inactive)
O=C(Nc1ccccc1C(=O)Nc1ccncc1)c1ccc([N+](=O)[O-])cc1 | -5.25% (inactive)
Cc1cc(/C=C2/NC(=O)NC2=O)c(C)n1-c1cccnc1 | 44.4% (inactive)
COc1ccccc1Cc1nc(-c2ccc(C)cc2)no1 | 57.4% (active)
